This is part of a sample that, as a whole, favours compounds with a hit. Of some 83,000 tested, about 20% had one in any assay.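 Assay: single dose, 48 h. Readout: percent growth (0 = no net growth; negative = cell death). Active: <10.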 A number with no mark means an inactive call. Calls of active or inactive are those of the source.
Legend:
Assay in all cases: NCI-60 one-dose screen, 48 h (100 = growth as untreated, 0 = no growth, -100 = all killed)
Conditions in all cases: 10 µM unless noted
[1] = tested on: SR leukemia
[2] = tested on: RPMI-8226 leukemia
[3] = tested on: OVCAR-8 ovarian
[4] = tested on: OVCAR-5 ovarian
[5] = tested on: OVCAR-4 ovarian
[6] = tested on: SK-OV-3 ovarian
[7] = tested on: IGROV1 ovarian
[8] = tested on: OVCAR-3 ovarian
[9] = tested on: HS 578T breast
[10] = tested on: NCI/ADR-RES ovarian
[11] = tested on: T-47D breast
[12] = tested on: BT-549 breast
[13] = tested on: MDA-MB-435 melanoma
[14] = tested on: SW-620 colon
[15] = tested on: MCF7 breast
[16] = tested on: HCT-116 colon
[17] = tested on: HCC-2998 colon
[18] = tested on: KM12 colon

| SMILES | growth [1] | growth [2] | growth [3] | growth [4] | growth [5] | growth [6] | growth [7] | growth [8] | growth [9] | growth [10] | growth [11] | growth [12] | growth [13] | growth [14] | growth [15] | growth [16] | growth [17] | growth [18] |
| --- | --- | --- | --- | --- | --- | --- | --- | --- | --- | --- | --- | --- | --- | --- | --- | --- | --- | --- |
| COc1ccc2nc3ccccc3c(NCc3ccc(Cl)cc3)c2c1 | -29.6% (active) | -44.9% (active) | 29.7% | 26.5% | 24.5% | 64% | 16.3% | 51% | 36% | 22.9% | 49.3% | 50.2% | 24.1% | 12.8% | -56.4% (active) | 6.81% (active) | -87.6% (active) | 40.1% |
| C#C[C@]1(O)CC[C@H]2[C@@H]3CC=C4c5sc(-c6cccc(Br)c6)nc5CC[C@]4(C)[C@H]3CC[C@@]21C | 45.6% | 2.09% (active) | 98.7% | 75.5% | 100% | 95.9% | 102% | 101% | 69.5% | 91.1% | 80.6% | 87.3% | 91.7% | 87.9% | 55.3% | 83.6% | 85.1% | 63.8% |
| COc1ccc(-c2cc(C(=O)Nc3ccc(Br)cc3)nc3[nH]c(=O)sc23)cc1 | 65.1% | 14.2% | 43.1% | 84.9% | 34.2% | 26.7% | 25.2% | 36.9% | 41.6% | 40.7% | -0.894% (active) | 47% | 39.6% | 57.1% | 24.3% | 32.1% | 36.1% | 34.7% |
| CNC1=C([N+](=O)[O-])C(c2ccccc2O)C(C#N)=C(c2cccs2)O1 (stereo unspecified) | 48.6% | 100% | 94.2% | 104% | 82.4% | 94.5% | 90.3% | 92% | 92.3% | 102% | 81.7% | 100% | 97.8% | 99.9% | 92.3% | 98.7% | 114% | 99.8% |
| COc1ccc(/C(C)=N/NC(=O)c2ccc(S(C)(=O)=O)cc2)cc1OC | 97.6% | 130% | 110% | 106% | 97.7% | 88.4% | 109% | 113% | 100% | 113% | 82.6% | 96% | 112% | 103% | 92.9% | 84.7% | 104% | 103% |
| N#CCCn1cnc2c(N)ncnc21 | 98% | 101% | 96.5% | 98.4% | 107% | 99.6% | 125% | 109% | 99.5% | 109% | 95.4% | 103% | 102% | 102% | 97.1% | 99.1% | 113% | 106% |
| CN(C)c1nc(-c2cccs2)n2nc(-c3ccco3)cc2n1 | 74.1% | 73.2% | 96% | 99.4% | 74.6% | 90.2% | 81.1% | 101% | 99.2% | 93.5% | 53.5% | 94% | 104% | 96.7% | 36.3% | 91.4% | 93.9% | 81.4% |
| CN(C)CCCn1c(=O)c2cc([N+](=O)[O-])ccc2c2cnc3[nH]ccc3c21 | -27.6% (active) | 45.4% | 35.1% | 73.1% | 61% | 63.8% | 54.9% | 68.2% | 75.3% | 51.7% | 86.5% | 68.7% | 67.7% | 33.1% | -12% (active) | 12.4% | 60% | 47.9% |
| CS(=O)(=O)c1ccc(C(=O)N2N=C(c3ccccc3)CC2c2ccc3c(c2)OCO3)cc1 (stereo unspecified) | 90.9% | 95.7% | 100% | 100% | 99.3% | 83.7% | 96.2% | 106% | 95.7% | 103% | 78.5% | 86.3% | 113% | 100% | 84.1% | 81.7% | 99.3% | 93.6% |
| C=C1C(=O)O[C@H]2[C@H]1CC/C(COC(=O)N[C@@H](Cc1c[nH]c3ccccc13)C(=O)OC)=C\CC[C@@]1(C)O[C@@H]21 | 3.24% (active) | -14.2% (active) | 37.1% | 66% | 72.2% | 78.8% | 0.0104% (active) | -40.3% (active) | 77.8% | 88.2% | -16.9% (active) | 45.3% | 49.1% | -6.63% (active) | 11.7% | -78% (active) | 82.4% | 74.6% |
| CCn1c(Cc2ccccc2Nc2c(Cl)cccc2Cl)nnc1SCC(=O)Nc1ccccc1C(F)(F)F | 79.8% | 76.4% | 92.8% | 110% | 79% | 96.1% | 79.4% | 99.9% | 94.9% | 87.4% | 47.6% | 94.4% | 99.5% | 99.3% | 86.3% | 77.8% | 99.9% | 97.6% |
| CC(C)=CC[C@@H]1CC2(CC=C(C)C)C(=O)C(OC3(C(=O)c4ccccc4)C(=O)C4(CC=C(C)C)C[C@@H](CC=C(C)C)C(C)(C)C(CC=C(C)C)(C4=O)C3=O)(C(=O)c3ccccc3)C(=O)C(CC=C(C)C)(C2=O)C1(C)C (stereo partly specified) | 4.95% (active) | -23% (active) | 1.06% (active) | 14.9% | 20.4% | 2.61% (active) | 15.5% | -9.05% (active) | 1.98% (active) | 5.81% (active) | 1.58% (active) | -2.41% (active) | 6.28% (active) | 9.62% (active) | 2.12% (active) | -33.4% (active) | 10.7% | 6.68% (active) |
| COc1ccc(C(=O)OC2C(OC3C(O)COC(O[C@H]4C[C@H]5[C@@H]6CC=C7C[C@@H](O)CC[C@]7(C)[C@H]6CC[C@]5(C)[C@H]4[C@H](C)C(=O)CCC(C)C)C3OC(=O)C(C)C)OCC(O)C2O)cc1 (stereo partly specified) | 5.59% (active) | -27.4% (active) | 36.3% | 42% | 60.9% | -21.1% (active) | 37.2% | 60.5% | -2.09% (active) | 75% | -1.53% (active) | 14.6% | -1.62% (active) | -19.5% (active) | 3.21% (active) | 10.3% | 59% | 36.3% |
| COc1cc(C2CC(c3ccccc3)=NN2C=O)ccc1Oc1nc2c(c(=O)n(C)c(=O)n2C)n1C (stereo unspecified) | 67.4% | 61.1% | 91.3% | 97.6% | 65.3% | 125% | 77.7% | 103% | 75.8% | 57.9% | 69.7% | 95.7% | 56.8% | 97.9% | 72.3% | 79.9% | 77.6% | 74.7% |
| O=S1(=O)NCCCN1CCNc1nccc(-c2c(-c3cccc(O)c3)nc3sccn23)n1 | 23.2% | 107% | 83% | 108% | 85.4% | 43.6% | 56.7% | 73.3% | 70.4% | 116% | 78.3% | 86% | 24.6% | 88% | 91.8% | 31% | 108% | 102% |
| OC(COCc1ccccc1)COCc1ccccc1 | 89.2% | 109% | 106% | 108% | 107% | 103% | 108% | 94.7% | 122% | 127% | 101% | 98.6% | 112% | 110% | 92.6% | 99% | 97.9% | 105% |
| O=C(CCl)Nc1cc(O)c2c(c1)C(=O)c1cccc(O)c1C2=O | -35.5% (active) | -53.8% (active) | -49.5% (active) | -40% (active) | -1.37% (active) | 17.1% | -55.6% (active) | -100% (active) | 11.4% | 19.1% | -76.4% (active) | -48.4% (active) | 13.5% | -73.8% (active) | -49.6% (active) | -33.9% (active) | -42.3% (active) | -45.8% (active) |

Source: PubChem BioAssay (NCI)
